Bioassay records deposited in PubChem BioAssay by National Center for Advancing Translational Sciences (NCATS).
NPSR antagonist = qHTS Assay for Antagonists of the Neuropeptide S Receptor: cAMP Signal Transduction; CHO-NPSR cells, cAMP TR-FRET, antagonist mode; Potency, µM (top dose mostly 38.3 µM), for the others: top-dose activity change, negative = inhibition, actives largely listed as inhibitors; 220,000 compounds, 1% hits; note: potency is the fitted concentration of half-maximal effect; nearly all actives have a fitted effect of over 50% in size
IMPase Li inh = qHTS Assay for Identifying the Cell-Membrane Permeable IMPase Inhibitors: Potentiation with Lithium | CHO-M1 cells, IP1 TR-FRET (IP-One), carbachol + lithium | Potency, µM (highest dose often 59.4 µM), for inactives: top-dose activity, negative = IMPase inhibition, most hits filed as inhibitors | 210,000 compounds, 0.35% hits;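 note: IP1 builds up when IMPase is blocked and the TR-FRET signal falls; potency is the fitted concentration of half-maximal effect; plate controls were basal vehicle for no effect and high inhibitor control for full effect; nearly all actives have a fitted effect of over 50% in size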
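Concentration–response in CHO-M1 cells, lithium-potentiated; 30 min at 37C. IP1 detected by competitive TR-FRET after 10 min lysis at RT. Hill-fitted AC50.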
ALDH1A1 inh = qHTS Assay for Inhibitors of Aldehyde Dehydrogenase 1 (ALDH1A1) | Aldehyde dehydrogenase 1A1 (Homo sapiens), P00352 | Purified ALDH1A1, NADH fluorescence, propionaldehyde substrate | Potency, µM (highest dose often 75.3 µM), for the others: at the top dose activity, negative = inhibition, usual class: inhibitors | 220,000 compounds, 7.3% hits | AID 1030, 2008; active = well fitted inhibition curve with a large enough effect, not every such curve was filed as active; inconclusive = small, poorly fitted or top-dose-only effect, or another doubt; inactive = no such curve, though single readings can be large or run the other way;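 note: potency is the fitted concentration of half-maximal effect; plate controls were no enzyme wells and a reference inhibitor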
IMPase cell inh = qHTS Assay for Identifying the Cell-Membrane Permeable IMPase Inhibitors | inhibition (IP1 accumulation), % at 46.1 µM | CHO-M1 cells, IP1 accumulation, HTRF TR-FRET ratio | AID 901, 2007 | 120,000 tested, under 10 active; active = well fitted curve in the direction sought with a large enough effect in the signal ratio, not every such curve was filed as active; inconclusive = small, poorly fitted or top-dose-only effect, or a change in a side signal; inactive = no such curve, though single readings can be large or run the other way; the % refers to the signal ratio;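 note: cells stimulated with carbachol in lithium chloride buffer; plate controls were DMSO basal wells for no effect and reference inhibitor wells for full effect; higher means more IMPase inhibition seen as more IP1 and lower FRET ratio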
Target sequence (P97697 whole entry, looked up): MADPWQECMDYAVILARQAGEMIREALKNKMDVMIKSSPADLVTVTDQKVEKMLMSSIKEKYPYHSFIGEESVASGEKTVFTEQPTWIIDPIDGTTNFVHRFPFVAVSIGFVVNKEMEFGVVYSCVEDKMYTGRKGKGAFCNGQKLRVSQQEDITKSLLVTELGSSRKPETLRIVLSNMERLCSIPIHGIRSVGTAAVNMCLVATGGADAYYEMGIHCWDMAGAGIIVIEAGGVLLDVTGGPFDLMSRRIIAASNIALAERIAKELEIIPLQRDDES
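Carbachol-driven Gq signalling in CHO-M1 cells (2000/well) generates IP1. Compounds that block IMPase raise IP1 and so reduce the FRET signal from Eu-anti-IP1 and d2-IP1 after a 10 min room-temperature lysis.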
HPGD block = qHTS Assay for Inhibitors of HPGD (15-Hydroxyprostaglandin Dehydrogenase) | 15-hydroxyprostaglandin dehydrogenase [NAD(+)] (Homo sapiens), P15428 | purified HPGD, NADH fluorescence kinetic, PGE2 substrate | 150,000 compounds, 4.3% hits | Potency, µM, for the others: top-dose activity change, negative = inhibition, usual class: inhibitors; active = well fitted inhibition curve with a large enough effect, not every such curve was filed as active; inconclusive = small, poorly fitted or top-dose-only effect, or another doubt; inactive = no such curve, though single readings can be large or run the other way; note: potency is the fitted concentration of half-maximal effect
Target sequence (P15428 whole entry, looked up): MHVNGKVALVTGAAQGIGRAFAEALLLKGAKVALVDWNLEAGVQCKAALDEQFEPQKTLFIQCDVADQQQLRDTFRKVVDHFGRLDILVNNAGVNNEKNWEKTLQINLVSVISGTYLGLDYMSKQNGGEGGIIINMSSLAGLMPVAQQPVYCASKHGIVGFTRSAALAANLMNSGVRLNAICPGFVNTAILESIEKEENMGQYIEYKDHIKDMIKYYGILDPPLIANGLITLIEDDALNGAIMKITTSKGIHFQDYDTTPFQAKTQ
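20 nM HPGD preincubated 15 min at room temperature with compound in 50 mM Tris-HCl pH 8, 0.01% Tween 20. Started with 1 mM NAD+ and 30 uM prostaglandin E2; NADH fluorescence (360/450 nm) read 5 times over 30-s intervals, last minus first.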
PNC assembly inh = High Content Assay for Compounds that inhibit the Assembly of the Perinucleolar Compartment | PC3M PTB-GFP, PNC prevalence imaging, 16 h; stronger effect = lower value | activity change (PNC), negative = inhibition, % at 10 µM | 140,000 compounds, 3.1% hits;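 active = readout at or below -70, meaning at least 70% loss of cells showing the perinucleolar compartment, a nuclear body marking cancer cells; inconclusive = readout between -30 and a set limit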;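 note: plate controls were DMSO wells for no effect and camptothecin positive control wells for full effect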
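Read-out is percentage of cells bearing a perinucleolar compartment, from automated 20x imaging of fixed, Hoechst-stained PC3M PTB-GFP cells. Cells were seeded 4 h, then exposed 16 h to compound (23 nl of library stock) in duplicate plates.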
Starred values were filed as active, the others as inactive; ? = inconclusive; nt = no result given; ! = repeats disagree; [ ] = remark or other dose. Sampled rows, rich in hits. Any-hit rate of the full collection: about 11%. Unless noted, calls come from the whole dose curve; as a rule, active = well fitted curve in the direction sought with a large enough effect; inconclusive = small, poorly fitted or top-dose-only effect, or another doubt; inactive = no such curve, though single readings can be large; an effect the other way counts as inactive or inconclusive. Unless noted, % is set by controls: 0 for no effect and ±100 for the full control effect.

SMILES	NPSR antagonist	IMPase Li inh	ALDH1A1 inh	IMPase cell inh	HPGD block	PNC assembly inh
Cc1cc(NC(=O)NC(C)(C(F)(F)F)C(F)(F)F)no1	1%	nt	nt	nt	nt	nt
CCOC(=O)c1c(C)[nH]c(C)c1C(=O)CSc1nc2ccccc2c(=O)n1-c1ccc(Cl)cc1	-19%	3%	?	nt	-6%	?
O=C1CC(Sc2nnnn2C2CCCCC2)C(=O)N1c1ccccc1 (centres undefined)	5%[46.1 µM]	6%	3.5µM*	-11	?	-100*
CCC(C)(C)NC(=O)C(c1ccccn1)N(C(=O)c1csnn1)C1CCCCC1 (centres undefined)	1%	5%	19%	nt	nt	nt
[N-]=C=C1C(=S)NC(=O)[C@H]([n+]2ccccc2)[C@H]1c1ccc(Cl)cc1	16%	nt	14µM*	nt	nt	nt
COC(=O)[C@@]1(Cc2ccc(OC)cc2)[C@H]2c3cc(C(=O)N4CCCC4)n(CCc4ccc(OC)c(Br)c4)c3C[C@H]2CN1C(=O)c1ccccc1	nt	15%	?	nt	-8%	nt
CC(C)CCNC(=O)C(c1ccncc1)N(Cc1cccs1)C(=O)Cn1nnc(-c2ccc(F)cc2)n1 (centres undefined)	-22%[46.1 µM]	5%	?	-4	-24%	-100*
CCCN1Cc2cccc(C(=O)NCc3ccc4c(c3)OCO4)c2C1=O	-17%[46.1 µM]	9%[38.3 µM]	14µM*	-6	-9%	?
Cn1ccc(=S)c2ccccc21	32%	?	7.1µM*	nt	nt	nt
O=C(CCn1c(=O)c2ccccc2n(Cc2cccc([N+](=O)[O-])c2)c1=O)N1CCc2ccccc2C1	-8%	12%	?	nt	16µM*	44
O=C(Cn1cncn1)N1CCN(c2ccc(F)cc2)CC1	-7%	0%	-4%	nt	nt	nt
COc1ccc(NCc2nnc(SCC(=O)c3ccc(OC)cc3)o2)cc1	-12%[46.1 µM]	40%[38.3 µM]	16µM*	5	-10%	?
C1=Nc2c(NCc3ccccc3)ncnc2Oc2ccccc21	-18%[46.1 µM]	32%[38.3 µM]	-12%	4	25µM*	16
CCOC(=O)c1c(NC(=O)CSc2nnc(-c3cccnc3)o2)sc2c1CCC2	-18%[46.1 µM]	13%	10%	-11	-19%	-100*
CC1(C)CC(=O)C(C=Nc2cccc(/N=C/C3=C(O)CC(C)(C)CC3=O)n2)=C(O)C1	?	1%[38.3 µM]	3.5µM*	1	-19%	24
O=C(CCn1c(=O)c2ccccc2n(CC(=O)NCCC2=CCCCC2)c1=O)NCc1ccco1	-16%[46.1 µM]	4%[38.3 µM]	16µM*	8	-13%	?
CCC(C)NC(=O)CSc1nnc(-c2cc(-c3ccc(C)cc3)nc3ccccc23)n1N (centres undefined)	8%[46.1 µM]	?	?	?	?	12
CC(=O)NC(=S)Nc1ccc(NC(=O)c2cccs2)cc1	4%	2%	-13%	-3	-23%	?
N=C1/C(=C\c2ccc(SCc3ccccc3)o2)C(=O)N=C2SC=NN12	-24%	0%	7%	nt	nt	nt
Cn1ncc([N+](=O)[O-])c1C(=O)Nc1nccs1	13%	1%	0%	nt	?	-105*
O=C(O)CC1(C(=O)O)CCCCC1	nt	6%	1%[13.5 µM]	nt	-13%	nt
Cc1cc(NC(=O)CN2C(=O)CCSc3ccccc32)no1	6%	4%	5%	nt	nt	nt
C=CCNC(=O)c1ccc(C)cc1Cl	-9%[46.1 µM]	-12%[38.3 µM]	7%	5	4µM*	11
COC(=O)c1ccc(CSc2nc(N3CCOCC3)c3c(c2C#N)CC(C)(C)OC3)o1	-35%[46.1 µM]	?	1.3µM*	3	-13%	?
NS(=O)(=O)c1ccc(N=Nc2c(=O)[nH]n3c(=O)c4c([nH]c23)CCCC4)cc1	27%	31%	-7%	nt	nt	nt
SMILES	NPSR antagonist	IMPase Li inh	ALDH1A1 inh	IMPase cell inh	HPGD block	PNC assembly inh
S=c1nc[nH]c2c1ncn2C1CCCO1 (centres undefined)	-14%	nt	13µM*	nt	nt	nt
COc1cccc2c(=O)n(CC(=O)N3CCc4ccccc43)ccc12	-3%[46.1 µM]	27%[38.3 µM]	?	5	-16%	16
O=c1[nH]c(CSc2nnc(COc3ccccc3)n2-c2ccccc2)nc2ccccc12	-24%[46.1 µM]	26%[38.3 µM]	18µM*	3	-10%	?
CC(=O)N1CCN(CC(=O)Nc2ccc3c(c2)CCC3)CC1	5%	3%	6%	nt	-3%	10
CSc1cccc(-n2c(C)cc(C(N)=O)c2C)c1	-11%[46.1 µM]	1%[38.3 µM]	6%	12	4.5µM*	-14
COC(=O)c1ccc(CSc2ncnc3c2nnn3-c2ccc(F)cc2)o1	-23%[46.1 µM]	20%[38.3 µM]	-13%	7	7.1µM*	-26
Cc1cccc(CSc2nc3c(c(=O)[nH]2)CCC3)c1	5%	1%	8%	-12	nt	nt
CCc1ccc(C(=O)NC(=S)Nc2ccc(N3CCOCC3)cc2)cc1	3%	17%	11µM*	nt	nt	nt
O=C(NNc1cc(N2CCCC2)nc(N2CCCC2)n1)c1ccc([N+](=O)[O-])cc1	11%	21%	8%	nt	nt	nt
CCN(CC)C(=O)c1sc(NC(=O)c2ccoc2C)c(C(=O)OC)c1C	?	10%[38.3 µM]	22µM*	3	14µM*	67
CCCCOc1ccccc1C1C(C(N)=O)=C(C)Nc2nnnn21 (centres undefined)	-9%[46.1 µM]	18%[38.3 µM]	9%	-12	-9%	0
O=[N+]([O-])c1ccc(O)c(N=Cc2sc3ccccc3c2O)c1	-18%	34%	?	nt	14µM*	15
CCCC1CCC(=NNS(=O)(=O)c2ccc(C)c([N+](=O)[O-])c2)CC1 (centres undefined)	18%	0%	?	-10	-3%	?
CCCC(c1nnnn1C1CCCC1)N1CCN(C(=O)c2ccco2)CC1 (centres undefined)	13µM*	12%[38.3 µM]	?	8	1%	-21
Cn1c(=O)[nH]c(=O)c2c1nc(CN1CCOCC1)n2Cc1ccccc1	-10%[46.1 µM]	23%[38.3 µM]	-10%	-3	-11%	?
N#Cc1c(Cl)nsc1NN	-37%	8%	22µM*	nt	nt	nt
CCOC(=O)C1CCN(C(=O)CN2C(=O)C(CC)Oc3ccccc32)CC1 (centres undefined)	-25%[46.1 µM]	16%[38.3 µM]	1%	-7	5%	38
CCn1c2ccccc2c2nc3cc(S(=O)(=O)N4CCOCC4)ccc3nc21	-15%[46.1 µM]	-1%[38.3 µM]	1µM*	13	2µM*	?
CC(NC(=O)Nc1ccc(O)cc1)(C(F)(F)F)C(F)(F)F	6%[46.1 µM]	4%	-3%	9	-7%	-100*
Cc1ccc(N2NC(C)(c3cccs3)NC2=S)cc1 (centres undefined)	-4%	7%	18µM*	nt	-21%	32
Clc1ccsc1-c1csc(-c2cccnc2)n1	14%[46.1 µM]	14%[38.3 µM]	-5%	1	?	-26
CCOC(=O)c1c(N2C(=O)Nc3ccccc3N2O)sc2c1CCCC2	-16%	-2%	5%	nt	-12%	-1
CCOc1ccc(OCCSc2nc3ccccc3[nH]2)cc1	2%	30%	-6%	12	25µM*	-92*
O=C(CC1(O)C(=O)N(Cc2ccccc2)c2ccc(Br)cc21)c1ccccc1 (centres undefined)	nt	nt	nt	18	nt	nt
